Compound activity: PubChem BioAssay, Sanford-Burnham Center for Chemical Genomics
DUSP3 inh = blocks the human dual specificity phosphatase VHR1; P51452; inhibition, % at 20 µM; recombinant VHR phosphatase, colorimetric substrate read-out; AID 1992; 0.7% of 50,000 active; in the data active means inhibition above about 60%
Target sequence (P51452 whole entry, looked up): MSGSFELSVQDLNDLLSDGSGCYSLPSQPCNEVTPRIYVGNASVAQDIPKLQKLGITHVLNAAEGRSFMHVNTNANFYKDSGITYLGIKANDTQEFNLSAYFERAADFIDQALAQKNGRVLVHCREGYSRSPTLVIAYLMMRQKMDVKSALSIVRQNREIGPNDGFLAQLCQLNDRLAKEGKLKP
* hit, by the source's call. Only a selection was taken, and hits are over-represented in it overall.

SMILES | DUSP3 inh
CCOc1cccc(C(=O)Nc2ccc(Br)cc2C(=O)O)c1 | -13
c1ccc2c(c1)[nH]c1nc3nnnn3nc12 | 10
O=C(/C=C/c1ccco1)NCc1ccc2c(c1)OCO2 | -3
Cc1nc2cc(-c3ccccc3)nn2c(C)c1C | 117*
CC1CCN(c2ccc(C=C3C(=O)c4ccccc4C3=O)cc2[N+](=O)[O-])CC1 | -34
CC(=O)c1ccc(N/C(=N/S(=O)(=O)c2ccccc2)c2ccccc2)cc1 | -61
c1ccc(NC2=Nc3cccc4cccc2c34)cc1 | -9
CN1C(=O)NC(=O)/C(=C\c2ccc(N3CCCC3)cc2)C1=O | 2
c1ccc(-c2nc(C3COc4ccccc4O3)cs2)cc1 (stereo unspecified) | -3
Nc1cccc(-c2cc(C(=O)O)c3ccccc3n2)c1 | 0
Cc1cccc(-n2c(-c3ccccc3F)nc3ccccc3c2=O)c1 | -8
O=C1NN(c2ccc(Cl)c(Cl)c2)C(=O)/C1=C/c1ccc(Cl)c([N+](=O)[O-])c1 | 83*
Cc1cc(C)cc(-n2c(O)c(/C=C3\C=Nc4ccccc43)c(=O)[nH]c2=O)c1 | -14
COc1ccc(C2C3C(=O)N(c4ccccc4)C(=O)C3N3CCCN23)cc1 (stereo unspecified) | 89*
COc1ccc(C2=C/C(=C/c3ccc(I)o3)C(=O)O2)cc1 | 1
Nc1nc(SCc2ccc(Cl)cc2)nc2sc3c(c12)CCN(Cc1ccccc1)C3 | 4
COc1ccccc1C(=O)N1CCN(c2nc3ccc([N+](=O)[O-])cc3s2)CC1 | 10
C(=N\n1cnnc1)/c1cccc(OCCOc2ccccc2)c1 | -25
COC(=O)C1=C(C)N(CC(C)C)C(=O)/C1=C\c1cccc(OC)c1O | 1
O=C(Nc1cc2cc(Cl)ccc2oc1=O)c1ccccc1 | -6
COc1cc(C2SCC(=O)N2CCN2CCCCC2)cc(OC)c1OC (stereo unspecified) | -33
N#C/C(=C\c1ccc(-c2ccc(Cl)c(Cl)c2)o1)C(N)=O | 70*
O=C(c1ccc(Br)cc1)N1CCC(c2ccccc2)C1 (stereo unspecified) | -27
O=C(c1ccc2ccccc2n1)N1CCOCC1 | -16
O=C1C2C3C=CC(C3)C2C(=O)N1/N=C/c1ccccc1I (stereo unspecified) | -27
SMILES | DUSP3 inh
O=[N+]([O-])c1cc2c(cc1/C=N/NS(=O)(=O)c1ccccc1)OCO2 | -13
Fc1c(F)c(C(F)(F)F)c(F)c(F)c1Oc1cccc2cccnc12 | 98*
O=C(Cn1nnc(-c2ccccc2)n1)N/N=C/c1ccc(-c2ccc(C(=O)O)cc2)o1 | -19
O=C(O)c1cc(-c2ccc(/C=N/Nc3ccc([N+](=O)[O-])cn3)o2)ccc1Cl | -1
Cc1cccc(C(=O)Nc2c(C(=O)N3CCN(C)CC3)cnn2-c2ccccc2)c1 | -6
COc1ccc(-c2cc(C(=O)NCCc3ccc(OC)c(OC)c3)c3ccccc3n2)c(OC)c1 | -41
O=C(Nc1ccc(Cl)cc1)c1ccc(-c2cccc(Cl)c2)o1 | 22
O=C(COc1ccccc1)Nc1ccc(Br)c(Cl)c1 | 4
Cc1cccc(OC(=O)COc2ccc(Cl)cc2Cl)c1 | 10
CC1=CCCC(C)(C)C1C(=O)CC(C)Nc1ccccc1 (stereo unspecified) | -1
CC(Oc1ccccc1)C(=O)Nc1cccc(Br)c1 (stereo unspecified) | -20
Cc1cc(/C=C2/NC(=S)NC2=O)c(C)n1-c1ccc(Br)cc1 | -24
COc1ccc(CC(c2nc3ccccc3[nH]2)C(C)c2nc3ccccc3[nH]2)cc1 (stereo unspecified) | -12
N#CSC(C#N)Cc1ccc([N+](=O)[O-])cc1 (stereo unspecified) | 5
COc1cccc(/C=C2/N=C(c3ccc(NC(C)=O)cc3)OC2=O)c1 | -1
Cc1nc(NC(=O)c2ccccc2)sc1-c1csc(Nc2ccc(O)cc2)n1 | 71*
Cc1[nH]c2ccccc2c1/C=C/c1nc2ccccc2c(=O)n1C | -3
COc1ccc(/C=C2\SC(=O)N(CCC(=O)Nc3cccc(C)c3)C2=O)cc1OC | 80*
O=C1CC(c2ccc(Cl)cc2)CC2=C1C(c1ccc3c(c1)OCO3)Nc1ccccc1N2 (stereo unspecified) | -20
O=C1NC(=O)N(c2ccc(Cl)cc2)C(=O)/C1=C\c1ccc(-c2ccccc2[N+](=O)[O-])o1 | -8
COc1ccccc1-n1cnc2cc(NC(=O)c3ccc(C)cc3)ccc21 | -15
COc1ccc(N2Cc3ccc(C(=O)NN)cc3C2)cc1 | 94*
Cc1cc(C)c2nc3s/c(=C\c4ccccc4)c(=O)n3c2c1 | -20
O=C(Nc1ccc(Br)cc1)C1C(c2ccccc2)=C1c1ccccc1 | -11
Clc1cc2c(cc1CSc1nc3ncccc3[nH]1)OCO2 | 12
SMILES | DUSP3 inh
CCN(CC)S(=O)(=O)c1ccc(Cl)c(C(=O)Nc2sc3c(c2C#N)CCCC3)c1 | 17
COCCCNC(=O)c1ccccc1[N+](=O)[O-] | -11
COc1ccc(/C=C2\SC(=S)N(Cc3ccco3)C2=O)cc1 | -4
Cc1ccc(S(=O)(=O)/N=C2\C=C(Sc3ncn[nH]3)C(=O)c3ccccc32)cc1 | 64*
COc1cccc(/C=C2\C(=O)NC(=O)N(c3cc(C)cc(C)c3)C2=O)c1 | -24
O=C(Nc1ccc(Cl)c([N+](=O)[O-])c1)c1ccc(-c2ccccc2)cc1 | 5
CCN(CC)c1ccc(N2C(=O)/C(=C/c3ccc(C(=O)O)cc3)SC2=S)cc1 | 16
COc1ccc(N2C(=O)NC(=O)/C(=C/c3cccc(OC)c3O)C2=O)cc1 | 77
O=C(c1ccccc1F)N1CCN(C2CCN(Cc3ccccc3)CC2)CC1 | -1
O=C(COc1ccc(Cl)cc1Cl)NCCCOCC(=O)Oc1ccc(Cl)cc1Cl | 104*
CCOC(=O)c1sc(NC(=O)CC(c2ccccc2)c2ccccc2)c(C(N)=O)c1C | -6
CCOc1cc(C(=O)Nc2sc(C(=O)N(CC)CC)c(C)c2C(=O)OC(C)C)cc(OCC)c1OCC | -8
C=CCC1(O)CC(c2ccccc2)NC(c2ccccc2)C1C(C)C (stereo unspecified) | -8
COc1ccc(N2C(=O)/C(=C/c3ccc(-c4ccccc4[N+](=O)[O-])o3)C(=O)NC2=S)cc1 | 81*
C=CCc1cccc2cc(C(=O)Nc3cc(OC)ccc3OC)c(=O)oc12 | 6
CCC1(c2ccccc2)C(=O)NC(=O)N(C(=O)c2ccccc2Cl)C1=O (stereo unspecified) | -15
COc1cccc(/C=C2/C(=O)NC(=O)N(c3ccc(C(C)C)cc3)C2=O)c1O | 89*
O=C(c1ccncc1)N1CCN(S(=O)(=O)c2ccc(Cl)cc2)CC1 | -8
CCN1C(=O)/C(=C\c2cccc(OS(=O)(=O)c3ccc(C)cc3)c2)SC1=S | -3
NC(=O)c1ccccc1N=Cc1cccc2ccccc12 | -1
CCC(=O)Nc1ccc(NC(=O)c2ccc(OC)c([N+](=O)[O-])c2)cc1 | -8
O=C(/C=C/c1ccco1)Nc1ccc(O)c(-c2nc3ccccc3o2)c1 | 18
CN1C(=O)/C(=C/c2ccc(-c3ccc([N+](=O)[O-])cc3)o2)SC1=S | 8
CN(C)c1ccc(/C=C/C=N/N=c2\sc3ccccc3n2C)cc1 | 13
CC1=C(C(=O)OCc2ccccc2)C(c2ccc(F)c(Br)c2)CC(=O)N1 (stereo unspecified) | 5
CC(C)Oc1ccccc1C1CC(=O)Nc2c1cc(Br)c1ccccc21 (stereo unspecified) | 108*
OCc1nc2ccccc2n1Cc1ccc2ccccc2c1 | 14
CCN(CC)c1nc(-c2ccccc2Cl)nc2ccccc12 | -4
CC1=NN(c2ccccc2)C(=O)/C1=C/c1cccn1-c1ccc([N+](=O)[O-])cc1 | -22
